The source of these data is ChEMBL document CHEMBL1157539, “Thousands of chemical starting points for antimalarial lead identification” (Nature, 2010).

What all share (format): functional
In assay [1] the test system is Plasmodium falciparum. As to the kind of experiment: GSK_TCMDC: Inhibition of Plasmodium falciparum 3D7 in whole red blood cells, using parasite LDH activity as an index of growth. Test compounds present at 2uM.
Assay [2] has as its system Plasmodium falciparum. The assay is described as follows: GSK_TCMDC: Inhibition of Plasmodium falciparum Dd2 in whole red blood cells, using parasite LDH activity as an index of growth. Test compounds present at 2uM.
The next assay deals with HepG2. As to the kind of experiment: GSK_TCMDC: Percent inhibition of human HepG2 cell line. Test compounds present at 10uM.

Consider `C=C1N(C)c2cc([N+](=O)[O-])c(N)cc2C1(C)C`, for which the Inhibition in the assay with Plasmodium falciparum [1] was 98%; in the assay on Plasmodium falciparum [2], 83%; in the assay with HepG2, 22%.
As for `COCCn1c(C)nc2ccccc2c1=O`, the Inhibition in the assay with Plasmodium falciparum [1] was 89%; in the assay with Plasmodium falciparum [2], 67%; in the assay with HepG2, 0%.
`COc1ccc2nccc([C@@H](O)CN3CCC(NCc4[nH]c5ccccc5c4F)CC3)c2c1.O=C(O)C(=O)O`: the Inhibition in the assay with Plasmodium falciparum [1] is 100%; in the assay on Plasmodium falciparum [2], 61%; in the assay on HepG2 it was 19%.
Regarding `Cc1ccc2[nH]c(-c3ccccc3Nc3ccnc4cc(-c5nccs5)ccc34)nc2c1.Cl`, the Inhibition with Plasmodium falciparum [1] came to 100%; in the assay on Plasmodium falciparum [2] it was 100%; in the assay on HepG2 it was 40%.
For the molecule `Nc1nccc2ccc(-c3ccnc(NCc4cccnc4)n3)cc12`, the Inhibition is reported as 100% in the assay with Plasmodium falciparum [1], 95% with Plasmodium falciparum [2] and 11% in the assay on HepG2.
With `O=C(CN1CCN(C(=O)c2ccco2)CC1)Nc1ccccc1Br`, the Inhibition in the assay with Plasmodium falciparum [1] stood at 97%; in the assay on Plasmodium falciparum [2] it was 96%; with HepG2, 15%.
On to `CC(C)n1c(C2CCN(CC3CCN(C(=O)/C=C/c4ccc(Cl)c(Cl)c4)CC3)CC2)nc2ccccc21`, for which the figures for the Inhibition in the assay with Plasmodium falciparum [1], in the assay with Plasmodium falciparum [2] and with HepG2 were 94%, 7% and 36%, respectively.
Regarding `COc1ccc(CN2CCC(NCc3ccc(C(F)(F)F)cc3)CC2)cc1.O=C(O)C(F)(F)F`, the figures for the Inhibition in the assay on Plasmodium falciparum [1], with Plasmodium falciparum [2] and in the assay on HepG2 were 97%, 0% and 37%, respectively.
For the molecule `COc1ccccc1N1CCN(c2cccc3c2nc(-c2cncc(C#N)c2)n3CCNCc2ccccc2)CC1.O=C(O)C(F)(F)F`, the Inhibition is 100% in the assay with Plasmodium falciparum [1], 81% in the assay with Plasmodium falciparum [2] and 0% in the assay on HepG2.
On to `O=C(CSc1nnc(O)n1Cc1ccccc1)Nc1ccccc1-c1ccccc1`, for which the values for the Inhibition in the assay on Plasmodium falciparum [1], in the assay on Plasmodium falciparum [2] and in the assay with HepG2 were 89%, 36% and 0%, respectively.
With `CCn1c(-c2nonc2N)nc2c(-c3cccc(NC(=O)Nc4cccc(C(F)(F)F)c4)c3)ncc(OCCCN)c21.O=C(O)C(F)(F)F`, the Inhibition in the assay with Plasmodium falciparum [1] came to 95%; in the assay with Plasmodium falciparum [2], 70%; with HepG2, 21%.
For the molecule `CCN(CCCN1CCCCC1)c1cc(C)nc(Nc2cc(Br)ccc2C)n1.O=C(O)C(F)(F)F`, the values for the Inhibition with Plasmodium falciparum [1], in the assay with Plasmodium falciparum [2] and in the assay on HepG2 were 98%, 39% and 32%, respectively.
As to `CN(C)c1ccc(CN2CCC(NC(=O)c3ccc(-c4ccccc4Cl)s3)CC2)cc1.O=C(O)C(F)(F)F`, the Inhibition in the assay with Plasmodium falciparum [1] was 82%; in the assay on Plasmodium falciparum [2], 27%; with HepG2, 35%.
Turning to `Cc1cc(C=C(P(=O)(OC(C)C)OC(C)C)P(=O)(OC(C)C)OC(C)C)c2ccccc2c1O`, the Inhibition in the assay with Plasmodium falciparum [1] came out at 85%; in the assay on Plasmodium falciparum [2], 54%; with HepG2, 15%.
For `CC(CN1CCN(C)CC1)C(=O)Nc1ccc(-c2cccc(-c3nc4cc(C(F)(F)F)ccc4[nH]3)c2)cc1` (stereo not drawn) the same measures were 99%, 96% and 16%.
Take `COc1ccc2ncc(C#N)c(CCN3CCC(NCc4ccc5c(c4)OCCO5)CC3)c2c1.Cl`: the Inhibition in the assay on Plasmodium falciparum [1] was 96%; in the assay on Plasmodium falciparum [2], 31%; in the assay on HepG2, 12%.
`NC(=O)c1cnc2cc(-c3ccncc3)cc(Nc3ccc(NC(=O)C4CCCCC4)cc3)c2c1`: the Inhibition came to 98% in the assay with Plasmodium falciparum [1], 99% in the assay on Plasmodium falciparum [2] and 58% in the assay with HepG2.
For `CCCCOc1cc(CNCCCCCCNCc2cc(OCCCC)cc3ccccc23)c2ccccc2c1.CS(=O)(=O)O` the same measures were 100%, 92% and 99%.
Regarding `CC(C)CCNC(=N)c1ccc(OCCCCCOc2ccc(C(=N)NCCC(C)C)cc2)cc1.Cl`, the Inhibition came to 98% with Plasmodium falciparum [1], 94% with Plasmodium falciparum [2] and 5% with HepG2.
`Cn1cnc(CCNC(=O)c2cccc(-c3ccc(-c4nc5cc(F)ccc5[nH]4)cc3)c2)c1`: the results for the Inhibition with Plasmodium falciparum [1], in the assay on Plasmodium falciparum [2] and in the assay with HepG2 were 88%, 5% and 26%, respectively.
For `O=S(=O)(c1ccc2cc[nH]c2c1)N1CCC[C@@H]1CCN1CCC(c2c[nH]c3cnccc23)CC1`, the Inhibition in the assay with Plasmodium falciparum [1] turned out to be 95%; in the assay with Plasmodium falciparum [2] it was 0%; in the assay with HepG2 it was 13%.
Take `CC(C)C1CCc2nc(N)nc(N)c2C1.Cl` (stereo not drawn): the Inhibition in the assay on Plasmodium falciparum [1] worked out at 95%; with Plasmodium falciparum [2] it was 0%; with HepG2 it was 70%.
In the case of `COc1cccc2cc(C(=O)N[C@@H](CC(C)C)C(=O)N[C@H](/C=N/NC(=O)N3CCN(C)CC3)CCc3ccccc3)oc12.Cl`, the Inhibition in the assay on Plasmodium falciparum [1] is 85%; in the assay on Plasmodium falciparum [2], 73%; in the assay with HepG2, 1%.
For `CCOC(=O)NCC(=O)Nc1cccc(-c2cccc(-c3nc4cccc(C)c4[nH]3)c2)c1` the same measures were 88%, 35% and 14%.
`Cc1ccc2nc(-c3ccc(/C=C/C(=O)NC4CCN(Cc5ccccc5)CC4)cc3)[nH]c2c1C`: the Inhibition with Plasmodium falciparum [1] was 100%; in the assay with Plasmodium falciparum [2] it was 92%; with HepG2, 22%.
For `CS(=O)(=O)Cc1cccc(Nc2ncc(Cl)c(Nc3cccnc3C(N)=O)n2)c1.Cl`, the results for the Inhibition with Plasmodium falciparum [1], in the assay with Plasmodium falciparum [2] and in the assay with HepG2 were 96%, 97% and 56%, respectively.
For `Cc1cccc2nc(-c3ccc(-c4cccc(CN5CCC(C(N)=O)CC5)c4)cc3)[nH]c12.O=C(O)C(F)(F)F` the same measures were 87%, 16% and 9%.
As to `COc1cc(Nc2nc(N)n(C(=O)c3ccc4c(c3)OCO4)n2)cc(OC)c1OC`, the Inhibition in the assay with Plasmodium falciparum [1] was 90%; in the assay with Plasmodium falciparum [2], 40%; with HepG2, 60%.
For `O=C(Nc1nc(-c2ccccn2)cc2ccccc12)c1cccc(Cl)c1` the same measures were 96%, 72% and 59%.
For the molecule `CCC[C@@H]([C@@H](CC1CCCCC1)C(=O)N[C@H](C(=O)Nc1nccs1)C(C)(C)SC)N(O)C=O`, the Inhibition with Plasmodium falciparum [1] was 97%; in the assay with Plasmodium falciparum [2], 98%; with HepG2, 51%.
Regarding `Cc1noc(C)c1-c1ccc2c(Nc3nccc4ccccc34)c(C(N)=O)cnc2c1`, the Inhibition in the assay on Plasmodium falciparum [1] worked out at 100%; in the assay with Plasmodium falciparum [2], 99%; in the assay with HepG2 it was 100%.
